Assay results taken from PubChem BioAssay AID624136 (Broad Institute, 2012).
Out of some 17,000 compounds screened, about 75 (0.4%) were called active.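 How the source made its calls: active means compounds whose four printed spots each glow above background more than chance allows, each with a p-value under 7%; inactive means the rest.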 Only a selection was taken, and actives are over-represented in it overall.

These compounds were tested on mutant tumor protein p53 (GST-tagged), Homo sapiens (assay: small molecules binding GST-tagged mutant p53 – biochemical, small molecule microarray, anti-GST fluorescence, primary screen (AID 624136)).

Structure (SMILES) | outcome
C[C@@H]1CC[C@]2(C)[C@H](CC[C@@H](O)[C@]2(C)O)[C@@]1(C)CC(=O)c1ccoc1 | inactive
COc1ccc(C)cc1NC(=O)CSc1nc(SC)ns1 | inactive
C[C@@H]1CN([C@@H](C)CO)C(=O)c2cc(NC(=O)Nc3ccc4c(c3)OCO4)ccc2O[C@@H](C)CCCCO[C@@H]1CN(C)Cc1ccccc1 | active
COc1ccc(C#Cc2ccc3c(c2)[C@]2(C(=O)N3)[C@H](C(=O)N3CCCCCCC3)[C@H]3C(=O)O[C@H](c4ccccc4)[C@H](c4ccccc4)N3[C@@H]2c2ccc(O)cc2)cc1 | inactive
C[C@@H]1CC[C@]2(C(=O)O)CC[C@]3(C)C(=CCC4[C@@]5(C)CC[C@H](O)[C@](C)(C(=O)O)C5CC[C@]43C)C2[C@]1(C)O (stereo partly specified) | inactive
O=C(C1=C[C@H](C2CC2)C[C@H](OCc2ccc(CO)cc2)O1)N1CCN(Cc2ccccc2)CC1 | inactive
C[C@H](CO)N1C[C@H](C)[C@H](CN(C)S(=O)(=O)c2cn(C)cn2)Oc2c(NC(=O)c3ccncc3)cccc2C1=O | inactive
O=C(CCc1nc(-c2ccccc2Cl)no1)Nc1ccccc1[N+](=O)[O-] | inactive
C[C@H]1CN([C@@H](C)CO)C(=O)Cc2cc(NC(=O)NC3CCCCC3)ccc2O[C@H]1CN(C)S(=O)(=O)c1ccccc1 | inactive
C[C@@H]1CN([C@H](C)CO)C(=O)Cc2cc(NC(=O)C3CC3)ccc2O[C@H]1CN(C)Cc1ccc(Cl)c(Cl)c1 | active
C[C@@H]1CN([C@@H](C)CO)C(=O)c2cc(NS(=O)(=O)c3ccccc3)ccc2O[C@@H](C)CCCCO[C@H]1CN(C)S(=O)(=O)c1cccs1 | inactive
COc1ccc2nc(SCC(=O)Nc3ccc(I)cc3)[nH]c2c1 | inactive
COc1ccc(CN(C)C[C@H]2Oc3c(NC(=O)c4ccncc4)cccc3C(=O)N([C@H](C)CO)C[C@@H]2C)cc1 | inactive
CCO/C([O-])=N\c1c[n+](N2CCOCC2)no1 | inactive
COc1ccc(C#Cc2ccc3c(c2)[C@]2(C(=O)N3)[C@H](c3ccccc3OCCO)N3[C@H](c4ccccc4)[C@H](c4ccccc4)OC(=O)[C@H]3[C@@H]2C(=O)N2CCCCCCC2)cc1 | active
Cc1noc(C)c1NC(=O)Nc1ccc2c(c1)CC(=O)N([C@H](C)CO)C[C@@H](C)[C@@H](CN(C)Cc1ccncc1)O2 | inactive
C[C@@H]1CCCCO[C@H](CN(C)Cc2ccncc2)[C@H](C)CN([C@H](C)CO)C(=O)c2cc(NC(=O)Nc3ccccc3)ccc2O1 | inactive
C[C@@H]1CCCCO[C@H](CN(C)C(=O)NC2CCCCC2)[C@H](C)CN([C@@H](C)CO)C(=O)c2cc(NC(=O)C3CCCCC3)ccc2O1 | inactive
CC(C)NC(=O)N(C)C[C@@H]1OCCCC[C@@H](C)Oc2ccc(NC(=O)Cc3ccccc3)cc2C(=O)N([C@H](C)CO)C[C@H]1C | inactive
COc1ccc(S(=O)(=O)N(C)C[C@@H]2Oc3ccc(NC(=O)CCC(F)(F)F)cc3C(=O)N([C@@H](C)CO)C[C@@H]2C)cc1 | inactive
CC(=O)O[C@H]1C[C@@H](OC(C)=O)C(C)(C)C2C[C@@H](O)[C@]3(C)C(CC[C@@]4(C)[C@H](c5ccoc5)OC(=O)C5OC543)[C@]21C (stereo partly specified) | inactive
C[C@H]1CN([C@@H](C)CO)C(=O)Cc2cc(NC(=O)Nc3ccc4c(c3)OCO4)ccc2O[C@H]1CN(C)CC1CC1 | inactive
Cc1ccc(C)c(S(=O)(=O)NC(C)C(=O)Nc2ccc(Br)cc2F)c1 (stereo unspecified) | inactive
Cc1noc(C)c1NC(=O)N(C)C[C@@H]1Oc2ccc(NC(=O)Nc3ccc(F)cc3)cc2C(=O)N([C@H](C)CO)C[C@@H]1C | inactive

Structure (SMILES) | outcome
C[C@H](CO)N1C[C@H](C)[C@H](CN(C)Cc2ccccc2)OCCCC[C@H](C)Oc2ccc(NC(=O)CCC(F)(F)F)cc2C1=O | inactive
Cc1noc(C)c1NC(=O)Nc1cccc2c1O[C@@H](CN(C)Cc1ccc(C(F)(F)F)cc1)[C@@H](C)CN([C@@H](C)CO)C2=O | inactive
Cc1ccc(-c2cc(C(F)(F)F)n3nc(C(=O)NCCN4CCOCC4)c(Cl)c3n2)cc1 | inactive
COc1ccc(S(=O)(=O)N(C)C[C@H]2OCCCC[C@@H](C)Oc3ccc(NC(=O)CCC(F)(F)F)cc3C(=O)N([C@@H](C)CO)C[C@H]2C)cc1 | inactive
O=C1O[C@@H](c2ccccc2)[C@@H](c2ccccc2)N2[C@@H](c3ccccc3OCCO)[C@]3(C(=O)Nc4ccccc43)[C@@H](C(=O)N3CCCCCCC3)[C@H]12 | active
C[C@H](CO)N1C[C@H](C)[C@H](CN(C)C(=O)Nc2ccc3c(c2)OCO3)Oc2ncc(Br)cc2C1=O | inactive
C[C@@H]1CN([C@H](C)CO)C(=O)c2cccc(NS(=O)(=O)c3ccc(Cl)cc3)c2O[C@@H]1CN(C)CC1CC1 | inactive
C[C@@H]1CN([C@@H](C)CO)C(=O)Cc2cc(NC(=O)CCN3CCOCC3)ccc2O[C@@H]1CN(C)CC1CC1 | inactive
C[C@H](CO)N1C[C@H](C)[C@H](CN(C)Cc2ccncc2)Oc2ccc(NC(=O)Cc3cn(C)c4ccccc34)cc2CC1=O | inactive
C[C@H](CO)N1C[C@H](C)[C@@H](CN(C)Cc2ccc(C(=O)O)cc2)Oc2ccc(NC(=O)Cn3cnnn3)cc2CC1=O | inactive
C[C@@H]1CN([C@@H](C)CO)C(=O)c2cccc(NS(=O)(=O)c3ccc(F)cc3)c2O[C@H]1CN(C)C(=O)NC1CCCCC1 | inactive
C[C@@H]1CN([C@@H](C)CO)C(=O)c2cccc(NS(=O)(=O)c3cn(C)cn3)c2O[C@H]1CN(C)Cc1ccc(Cl)c(Cl)c1 | inactive
C[C@@H]1CCCCO[C@H](CN(C)C(=O)c2ccccc2)[C@H](C)CN([C@@H](C)CO)C(=O)c2cc(NC(=O)Nc3ccc4c(c3)OCO4)ccc2O1 | inactive
C[C@H](CO)N1C[C@H](C)[C@H](CN(C)C(=O)Nc2ccccc2)Oc2ccc(NC(=O)C3CC3)cc2CC1=O | inactive
C[C@H]1CN([C@@H](C)CO)C(=O)c2cc(NC(=O)Nc3ccccc3)ccc2O[C@@H]1CN(C)C(=O)Nc1ccccc1 | inactive
COc1cc(C(C)=O)ccc1OCC(O)Cn1nc(C)cc1C (stereo unspecified) | inactive
C[C@@H]1CCCCO[C@H](CN(C)Cc2ccccc2)[C@@H](C)CN([C@H](C)CO)C(=O)c2cc(NS(=O)(=O)c3ccc(Cl)cc3)ccc2O1 | inactive
Cn1nnnc1SCC(=O)Nc1cccc(NC(=O)C23CC4CC(CC(C4)C2)C3)c1 | inactive
C[C@@H]1CN([C@H](C)CO)C(=O)c2cc(NS(=O)(=O)c3ccccc3)ccc2O[C@H]1CN(C)C(=O)Nc1ccc2c(c1)OCO2 | inactive
C[C@@H]1CCCCO[C@@H](CN(C)Cc2ccc(C(=O)O)cc2)[C@H](C)CN([C@@H](C)CO)C(=O)c2cc(NC(=O)Nc3ccc(C(F)(F)F)cc3)ccc2O1 | inactive
C[C@H](CO)N1C[C@H](C)[C@@H](CN(C)C)Oc2ccc(NS(=O)(=O)c3cccs3)cc2C1=O | inactive
Cc1noc(C)c1NC(=O)N(C)C[C@H]1OCc2cn(nn2)CCCC(=O)N([C@@H](C)CO)C[C@H]1C | inactive
COc1cc(C2OC(c3cc(OC)c(OC)c(OC)c3)C(C)C2C)cc(OC)c1OC (stereo unspecified) | inactive
Cc1ccc(-c2cn3c4c(sc3n2)CCCC4)cc1 | inactive

Structure (SMILES) | outcome
C[C@@H]1CCCCO[C@H](CN(C)S(=O)(=O)c2ccccc2)[C@H](C)CN([C@@H](C)CO)C(=O)c2cc(N(C)C)ccc2O1 | inactive
O=C1O[C@@H](c2ccccc2)[C@@H](c2ccccc2)N2[C@@H](c3ccccc3OCCO)[C@]3(C(=O)Nc4ccc(C#CC5(O)CCCCCC5)cc43)[C@@H](C(=O)N3CCCCCCC3)[C@H]12 | inactive
C[C@H](CO)N1C[C@H](C)[C@@H](CN(C)CC2CCCCC2)Oc2ccc(NC(=O)Cn3cnnn3)cc2CC1=O | inactive
Cc1noc(C)c1S(=O)(=O)N(C)C[C@@H]1Oc2ccc(NC(=O)C3CC3)cc2CC(=O)N([C@@H](C)CO)C[C@@H]1C | inactive
CC(C)NC(=O)Nc1ccc2c(c1)C(=O)N([C@@H](C)CO)C[C@H](C)[C@@H](CN(C)C(=O)Nc1ccc(F)cc1)OCCCC[C@H](C)O2 | inactive
C[C@H]1CN([C@@H](C)CO)C(=O)c2cccc(NC(=O)Nc3ccccc3)c2O[C@@H]1CN(C)S(C)(=O)=O | inactive
CCN1CCN(S(=O)(=O)c2cc(OCC(N)=O)c(C)cc2Cl)CC1 | inactive
CCC(=O)Nc1cccc(NC(=O)COc2ccc(Br)cc2)c1 | inactive
Cc1noc(C)c1S(=O)(=O)Nc1ccc2c(c1)CC(=O)N([C@@H](C)CO)C[C@@H](C)[C@H](CN(C)C)O2 | inactive
C[C@H](CO)N1C[C@H](C)[C@@H](CN(C)C(=O)Nc2ccccc2F)OCc2cn(nn2)CCCC1=O | inactive
Cc1noc(C)c1S(=O)(=O)Nc1ccc2c(c1)C(=O)N([C@@H](C)CO)C[C@@H](C)[C@@H](CN(C)Cc1ccccc1)OCCCC[C@H](C)O2 | inactive
Cc1cc(C(=O)Nc2cccc3c2O[C@@H](CN(C)C(=O)Nc2ccc(F)cc2)[C@H](C)CN([C@@H](C)CO)C3=O)n(C)n1 | inactive
C[C@@H]1CN([C@H](C)CO)C(=O)Cc2cc(NC(=O)C3CC3)ccc2O[C@H]1CN(C)Cc1ccc2c(c1)OCO2 | inactive
CC(C)NC(=O)Nc1ccc2c(c1)C(=O)N([C@H](C)CO)C[C@@H](C)[C@@H](CN(C)S(=O)(=O)c1cccs1)OCCCC[C@@H](C)O2 | inactive
COc1ccc(S(=O)(=O)Nc2ccc3c(c2)CC(=O)N([C@H](C)CO)C[C@H](C)[C@@H](CN(C)C)O3)cc1 | inactive
C[C@H]1CN([C@@H](C)CO)C(=O)c2cc(NC(=O)Nc3ccc4c(c3)OCO4)ccc2O[C@@H]1CN(C)CC1CCCCC1 | inactive
C[C@H]1CN([C@@H](C)CO)C(=O)c2cccc(NS(=O)(=O)c3ccccc3)c2O[C@@H]1CN(C)C(=O)Nc1ccc(C(F)(F)F)cc1 | inactive
COc1ccc(CN(C)C[C@H]2Oc3ccc(NC(=O)Cn4cnnn4)cc3CC(=O)N([C@@H](C)CO)C[C@@H]2C)cc1 | inactive
CCc1ccc2c(c1)c1nc3ccccc3nc1n2CC(=O)OC | inactive
CO[C@H]1C(=O)c2c(O)c(CC=C(C)C)c(O)c(CC=C(C)C)c2O[C@@H]1c1ccc(O)cc1 | inactive
C[C@H](CO)N1C[C@H](C)[C@@H](CN(C)C(=O)Nc2ccccc2)Oc2ccc(NC(=O)C3CC3)cc2CC1=O | inactive
CC(C)NC(=O)N(C)C[C@H]1OCCCC[C@H](C)Oc2ccc(NC(=O)Nc3ccc(C(F)(F)F)cc3)cc2C(=O)N([C@H](C)CO)C[C@@H]1C | inactive
COC(=O)C(CC#Cc1ccc2c(c1)[C@]1(C(=O)N2)[C@H](c2ccccc2OCCO)N2[C@H](c3ccccc3)[C@H](c3ccccc3)OC(=O)[C@H]2[C@@H]1C(N)=O)C(=O)OC | inactive
